Screening data as filed in PubChem BioAssay.
Lassa entry inh: inhibitors of Lassa virus binding or cell entry; 1.2% of 300,000 active; Lassa virus pseudotype entry inhibition, cell reporter; Potency, µM (highest dose often 37.9 µM), without a hit: at the top dose activity change, negative = inhibition, hits mostly inhibitors; calls by dose curve; tested in HEK293 cells; note: potency is the fitted concentration of half-maximal effect; nearly all actives have a fitted effect of over 50% in size
Vaccinia Venus: vaccinia inhibition (Venus reporter); Vaccinia virus Venus reporter expression, fluorescence; Potency, µM (doses to about 36.5 µM), for the others: at the top dose activity change, negative = inhibition, actives largely listed as inhibitors; 0.46% of 330,000 active; AID 720580; calls by dose curve; tested in A549 cells; note: potency is the fitted concentration of half-maximal effect; nearly all actives have a fitted effect of over 30% in size
HCMV antiviral: blocks human cytomegalovirus replication | 4.5% of 410,000 active | activity change, negative = inhibition, % at 57.5 µM | HFF cells, HCMV-luciferase reporter, 72 h; hits give low values; in the data active = activity change below about -60%; inconclusive = no clear call, values can overlap the other calls; inactive = above about -39%
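Human foreskin fibroblasts infected with luciferase-reporter HCMV at MOI 1 PFU/cell, compounds at two doses. Luciferase measured 72 h post infection; normalized to buffer-only basal and Salinomycin (10uM) controls.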
FMDV inh: antivirals against foot and mouth disease virus | 1.2% of 410,000 active | FMDV antiviral cell-based qHTS | Potency, µM (top dose mostly 57.9 µM), inactives show at the top dose activity change, negative = inhibition, most hits filed as inhibitors; calls by dose curve; tested in HEK293T cells; note: read-out not given here; potency is the fitted concentration of half-maximal effect; nearly all actives have a fitted effect of over 45% in size
Marburg entry inh: blocks Marburg virus binding to or entry into cells. Potency, µM (doses to about 37.8 µM), for the others: at the highest dose activity change, negative = inhibition, usual class: inhibitors. Marburg virus pseudotyped entry inhibition, cell reporter. AID 540276. 1.8% of 300,000 active; calls by dose curve; tested in HEK293 cells; note: potency is the fitted concentration of half-maximal effect
Vaccinia mCherry: vaccinia inhibition (mCherry reporter) | Vaccinia virus mCherry reporter infection, fluorescence | Potency, µM (top dose mostly 36.5 µM), inactives show at the top dose activity change, negative = inhibition, actives largely listed as inhibitors | 0.63% of 310,000 active | AID 720579; calls by dose curve; tested in A549 cells; note: potency is the fitted concentration of half-maximal effect; nearly all actives have a fitted effect of over 35% in size
* marks the source's active call; other numbers are inactive results; [ ] = remark or other dose. This is a sample that favours compounds with a hit; in the whole collection about 6.5% have one here. % is set by controls: 0 for no effect and ±100 for the full control effect.

CC1=NOC(=O)/C1=C\c1ccc(-c2cccc(Cl)c2)o1 was read as Lassa entry inh inconclusive, Vaccinia Venus -40%, FMDV inh 40µM*, Marburg entry inh inconclusive and Vaccinia mCherry inconclusive.
For COc1ccc(C2(CNC(=O)C(=O)Nc3cccc(C(F)(F)F)c3)CCCC2)cc1OC the results were Lassa entry inh -20%[46.1 µM], Vaccinia Venus -9%, HCMV antiviral -10, FMDV inh inconclusive, Marburg entry inh -21%[46.1 µM] and Vaccinia mCherry -13%.
For CN1OC(C)(CC(=O)N2CCc3ccccc3C2)N=C1c1ccco1 (centres undefined) the results were HCMV antiviral -11.
For Cc1ccc(-c2cc(C(=O)N3CCCCCC3)no2)cc1 the results were Lassa entry inh inconclusive, Vaccinia Venus -7%, HCMV antiviral 27, FMDV inh 65%, Marburg entry inh inconclusive and Vaccinia mCherry inactive.
Screening CCO[C@@H]1OC(C(=O)Nc2ccccc2)=C[C@H](c2ccc(Br)cc2)[C@H]1CCCO returned Vaccinia Venus -9%, HCMV antiviral -16, FMDV inh -16% and Vaccinia mCherry 13%.
O=C(CN(C(=O)CCC(=O)Nc1nccs1)c1cccc(F)c1)NCCc1ccccc1 was read as Lassa entry inh inconclusive, Vaccinia Venus -7%, HCMV antiviral -88*, FMDV inh -4%, Marburg entry inh 5%[46.1 µM] and Vaccinia mCherry -2%.
For Cc1ccc(C)c(S(=O)(=O)N2CCCOC2CNC(=O)C(=O)NCCC2=CCCCC2)c1 (centres undefined) the results were Lassa entry inh inconclusive, Vaccinia Venus -19%, HCMV antiviral -67*, FMDV inh inconclusive, Marburg entry inh -18% and Vaccinia mCherry -8%.
O=S(=O)(Nc1cc(S(=O)(=O)N2CCOCC2)ccc1NCC1CCCO1)c1ccc(F)cc1 (centres undefined) was read as Lassa entry inh -3%, Vaccinia Venus inconclusive, HCMV antiviral -15, FMDV inh 40%, Marburg entry inh inconclusive and Vaccinia mCherry 2.2µM*.
For O=C(Nc1sc2c(c1C(=O)O)CCCC2)c1cccs1 the results were Lassa entry inh inconclusive, HCMV antiviral 26, FMDV inh 14% and Marburg entry inh 9.2µM*.
Screening COc1cc(/C=C2/SC(=NCc3ccccc3)N(Cc3ccccc3)C2=O)ccc1O returned Lassa entry inh -25%, Vaccinia Venus 22%, HCMV antiviral -11, FMDV inh -18%, Marburg entry inh 3% and Vaccinia mCherry -12%.
Screening COc1cc(S(=O)(=O)NCc2ccncc2)c(OC)cc1Cl returned Lassa entry inh -28%, Vaccinia Venus -8%, HCMV antiviral -79*, FMDV inh 42%, Marburg entry inh 1%[46.1 µM] and Vaccinia mCherry -3%.
C[N+]1(CC(=O)c2ccc(I)cc2)CCCc2ccccc21 (centres undefined) was read as Vaccinia Venus -26% and Vaccinia mCherry -13%.
Screening Cc1cc(-c2nnc(CCC(=O)NC(C)(C)C34CC5CC(CC(C5)C3)C4)o2)no1 returned Lassa entry inh 5%, Vaccinia Venus -13%, HCMV antiviral 14, FMDV inh 15%, Marburg entry inh -9%[46.1 µM] and Vaccinia mCherry inactive.
For COc1cccc(C(=O)Nc2ccccc2SCc2cc(=O)c3cccc(C)c3[nH]2)c1 the results were Lassa entry inh -10%[46.1 µM], Vaccinia Venus -2%, HCMV antiviral 37, FMDV inh 10% and Vaccinia mCherry -3%.
For C[C@H](CO)N1C[C@H](C)[C@@H](CN(C)C(=O)c2cc(-c3ccccc3)on2)OCc2cn(nn2)CCCC1=O the results were Vaccinia Venus -1%, HCMV antiviral 13, FMDV inh -6% and Vaccinia mCherry inactive.
Screening O=C(Nc1nc2ccc(S(=O)(=O)N3CCCC3)cc2s1)c1cccc(F)c1 returned Lassa entry inh 3%[46.1 µM], Vaccinia Venus -24%, HCMV antiviral 21, FMDV inh -10% and Vaccinia mCherry -6%.
Screening CCCN(CCC)CCNC(=O)C1CCN(c2nc3ccc(CC)cc3s2)CC1 returned Lassa entry inh inconclusive, Vaccinia Venus -5%[7.34 µM], HCMV antiviral -98*, FMDV inh -2%, Marburg entry inh inconclusive and Vaccinia mCherry -10%[7.34 µM].
Screening CC(C)c1ccc(CNc2nc(NCC3CC3)nc3ccsc23)cc1 returned Vaccinia Venus -27%, HCMV antiviral -62*, FMDV inh inconclusive and Vaccinia mCherry 2%.
`CCC(CC)C(=O)c1c[nH]c(C(=O)NCc2cccs2)c1` gave Lassa entry inh 2.5µM*, Vaccinia Venus -7%, HCMV antiviral 5, FMDV inh 12%, Marburg entry inh -13%[46.1 µM] and Vaccinia mCherry inactive.
Screening CCn1c(COc2cccc(C)c2C)nnc1SCC(=O)N1CCN(c2ccc(OC)cc2)CC1 returned Lassa entry inh inconclusive, HCMV antiviral -97*, FMDV inh inconclusive and Marburg entry inh -24%.
`CCOC(=O)C(C)=NNC(C)=O` gave Marburg entry inh -17%[14.2 µM].
Screening COC(=O)C1=CN(Cc2ccc(OC)cc2)C=C(C(=O)OC)C1c1ccsc1 returned Lassa entry inh 10µM*, Vaccinia Venus -3%, HCMV antiviral -7, FMDV inh -8%, Marburg entry inh inconclusive and Vaccinia mCherry -8%.
Screening O=C1/C(=C/c2ccccc2F)SC(=S)N1CCC(=O)N1CCCCC1CCO (centres undefined) returned Lassa entry inh inconclusive, Vaccinia Venus -26%, HCMV antiviral -84*, FMDV inh -13%, Marburg entry inh inconclusive and Vaccinia mCherry inconclusive.
For CCSc1ncc(Cl)c(C(=O)N2CCN(c3ccc(OC)cc3)CC2)n1 the results were Lassa entry inh 1%[46.1 µM], Vaccinia Venus -15%, HCMV antiviral -13, FMDV inh -10%, Marburg entry inh -8%[46.1 µM] and Vaccinia mCherry -14%.
`O=C(Cc1ccccc1)CC(CC(=O)c1ccccc1)c1ccccc1` (centres undefined) gave Vaccinia Venus -15%, HCMV antiviral -35, FMDV inh -1% and Vaccinia mCherry -6%.
`CC(Nc1cc(N2CCN(C(=O)C(C)(C)C)CC2)ccc1[N+](=O)[O-])c1ccccc1` (centres undefined) gave Lassa entry inh 23µM*, HCMV antiviral -39, FMDV inh inconclusive and Marburg entry inh inconclusive.
COc1ccccc1C(=O)N1CCC(c2noc(-c3ccc(S(=O)(=O)N4CCCC4)cc3)n2)CC1 was read as Lassa entry inh -14%[46.1 µM], Vaccinia Venus -25%, HCMV antiviral -84*, FMDV inh inconclusive, Marburg entry inh -13%[46.1 µM] and Vaccinia mCherry -30%.
`COc1ccc(NC(=O)N2CCCc3ccccc32)c(OC)c1` gave Lassa entry inh inconclusive, Vaccinia Venus -14%, HCMV antiviral -17, FMDV inh -1%, Marburg entry inh 14%[46.1 µM] and Vaccinia mCherry inconclusive.
Clc1ccc(-c2nnc(CSc3nnc(-c4cccs4)n3Cc3ccccc3)o2)cc1 was read as Lassa entry inh inconclusive, HCMV antiviral -88*, FMDV inh inconclusive and Marburg entry inh inconclusive.
Screening CCN(CC)C(=O)[C@H]1C[C@H](CC(=O)NCc2cccc(C(F)(F)F)c2)C(=O)N2CCc3c([nH]c4cc(-c5ccco5)ccc34)[C@]12C returned Vaccinia Venus 11µM*, FMDV inh inconclusive and Vaccinia mCherry 11µM*.
For Cc1nc2ccccc2n1CCc1nc2c3ccccc3nc(SCC(=O)Nc3cccc(C(F)(F)F)c3)n2n1 the results were Lassa entry inh -5%[46.1 µM], Vaccinia Venus inconclusive, HCMV antiviral -61*, FMDV inh 0% and Vaccinia mCherry -17%.
`Cc1c(C)n(C(=O)CN2CCN(c3ccccn3)CC2)c2ccccc12` gave Lassa entry inh 9%, Vaccinia Venus -17%, HCMV antiviral 34, FMDV inh 32µM* and Marburg entry inh inconclusive.
